Measured values as given in ChEMBL document CHEMBL4888484, “Replenishing the malaria drug discovery pipeline: Screening and hit evaluation of the MMV Hit Generation Library 1 (HGL1) against asexual blood stage Plasmodium falciparum ,using a nano luciferase reporter read-out” (2022).
About 420 (8.8%) of roughly 4,800 compounds showed an effect of 50% or more. This excerpt belongs to a sample that is enriched for strong results.

The molecules below were run on Plasmodium falciparum (assay: Confirmatory screen in NF54 nanoGlo assay, in single point, at 2uM, 72h). Conditions: timepoint 72 hour.
Type: functional, Erythrocyte

Compound	% Inhibition [%]
COCc1cc2nn(CC(=O)Nc3ccc(F)cc3C)c(=O)n2c(-c2ccccc2)n1	-15
Nc1c(-c2ccccc2)nsc1C(=O)NCc1ccc(F)cc1	-2
COc1ccc(-c2nccn3cc(C(=O)NCCc4ccncc4)nc23)cc1	-1
O=c1[nH]c2ccccc2c(NCc2ccccc2)c1N1CCN(c2ccccc2)CC1	5
COCCOc1ccc2c(n1)CCN(C(=O)c1ccc(OC)c(OC)c1)C2	-12
CC[n+]1c(/C=C/N(C)c2ccccc2)oc2ccccc21	80
CC(C)c1cc(CN(Cc2cc(C(C)C)c(O)c(C(C)C)c2)C2CCCCC2)cc(C(C)C)c1O	96
CN1CCC(n2ncc3[nH]c(-c4ccc(C(F)(F)F)cc4)nc32)CC1	96
O=C([C@H]1CC(=O)N(c2ccc(F)c(Cl)c2)C1)N1CCN(C(c2ccccc2)c2ccccc2)CC1	-3
CC[N+](C)(CC)CCOc1cc(C)c2ccccc2n1	53
COc1cc(Br)ccc1C1NC(=O)C2COCCN21 (stereo not drawn)	7
CCc1nc(C)nc(N2CCN(C[C@H](O)COc3ccccc3C)CC2)c1Cc1cccc(C)c1	7
OC(CC(Nc1ccc(Cl)cc1)c1ccccc1)c1ccccc1 (stereo not drawn)	-8
O=C(CCC1CCCC1)N1CCC(N2CCCCCC2)CC1	6
Cc1ccccc1S(=O)(=O)N1CCN(c2c(C)n(-c3ccccc3)c(=O)n(C)c2=O)CC1	1
CC(=O)Nc1cccc(C#CCN2CCN(c3ccc(F)cc3)CC2)c1	-5
Cc1nc2ccnn2cc1C(=O)Nc1ccc(CCC(C)C)cn1	-5
COc1ccc(C)cc1NC(=O)C[C@H]1CCN(S(C)(=O)=O)C1	0
COc1ccc2cccc(NC(=O)c3cc(-c4cc(OC)c(OC)c(OC)c4)n[nH]3)c2n1	64
COc1ccc(F)c(NC(=O)N(CCO)C(C)C)c1	5
CC(C)(C)c1ccc(NC(=O)c2ccnnc2)c(O)c1	-8
Cc1nnc2ccc(S(=O)(=O)N(Cc3ccccc3F)c3cc(F)cc(F)c3)cn12	-5
Cn1c(=O)c2c(-c3ccc(Cl)cc3)n(-c3cccc4cccc(N)c34)cc2n(C)c1=O	91
CCS(=O)(=O)N1CCN(c2c(C)n(-c3ccccc3)c(=O)n(C)c2=O)CC1	2
Cc1ccccc1[C@H]1CCN(c2ccc(NC(=O)c3ccc(Cl)cc3)c(C(=O)O)c2)C1	-11
CCOc1ncccc1CNC(=O)CNC(C)=O	3
COc1cc(OC)c(NC(=O)[C@H]2CCCN(c3nc4ccccc4[nH]c3=O)C2)cc1Cl	-2
Cc1nn(C)c(NC(=O)c2ccc(C(C)(C)C)cc2)c1C1=CCCCC1	15
